The structures appear in SMILES notation. Structures can show the parent of a compound that is named as a salt.

The subject of the test is Staphylococcus aureus Sa2 (MRSA, cystic fibrosis isolate). The test can be described thus: growth reduction vs untreated control (OD550); higher = stronger antibacterial activity. Particulars: 0.1 mM; 24 h. The procedure:
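Single-dose screen of the MedChem Express Drug Repurposing Library (0.1 mM, 1% DMSO) against planktonic MRSA S. aureus Sa2 (CF isolate) in TSB in 96-well plates, 37 °C aerobic, 24 h. Assays were run in triplicate and repeated twice.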
Regarding `C[C@@H](O[C@H]1OCCN(Cc2n[nH]c(=O)[nH]2)[C@H]1c1ccc(F)cc1)c1cc(C(F)(F)F)cc(C(F)(F)F)c1` [Aprepitant], the growth reduction was 98.2%.
The compound `O=C(O)C1(c2ccc(-c3ccc(Cl)c(Cl)c3)c(F)c2)CC1` [Itanapraced] showed a growth reduction of 100%.
The compound `Nc1ncccc1-c1nc2ccc(-c3ccccc3)nc2n1-c1ccc(C2(N)CCC2)cc1` [Miransertib] registered a growth reduction of 97.6%.
Turning to `C[C@H](CCC(=O)O)[C@H]1CC[C@H]2[C@@H]3[C@H](O)C[C@@H]4C[C@H](O)CC[C@]4(C)[C@H]3CC[C@]12C` [Chenodeoxycholic Acid], the growth reduction was determined as 99%.
Regarding `Clc1ccc(Nc2nnc(Cc3ccncc3)c3ccccc23)cc1` [Vatalanib (dihydrochloride)], the growth reduction worked out at 100%.
In the case of `COc1ccc(C(=O)NC2(C(=O)O)Cc3ccccc3C2)cc1OCCc1cccc(C)c1`, the growth reduction was 90.3%.
`CCc1nc(-c2cccc(C)c2)c(-c2ccnc(NC(=O)c3ccccc3)c2)s1`: the growth reduction turned out to be 100%.
The value for `Clc1ccc(COC(Cn2ccnc2)c2ccc(Cl)cc2Cl)c(Cl)c1` (configuration not stated) [Miconazole (nitrate)] was 100%.
`CC1(C)CC[C@]2(C(=O)O)CC[C@]3(C)[C@H](C(=O)C=C4[C@@]5(C)C=C(C#N)C(=O)C(C)(C)[C@@H]5CC[C@]43C)[C@@H]2C1` [Bardoxolone] came in with a growth reduction of 100%.
Take `O=C(O)c1ccc(-n2nc(-c3ccccc3O)nc2-c2ccccc2O)cc1` [Deferasirox]: the growth reduction came out at 96.2%.
The compound `N[C@@H](Cc1cc(I)c(Oc2cc(I)c(O)c(I)c2)c(I)c1)C(=O)O` [L-Thyroxine (sodium salt pentahydrate)] gave a growth reduction of 100%.
For the compound `Cc1c(CN(C)C(=O)/C=C/c2cnc3c(c2)CCC(=O)N3)oc2ccccc12`, the growth reduction is 100%.
Next, `c1cn2cc(-c3ccc4cn[nH]c4c3)nc(Nc3ccc(N4CCOCC4)cc3)c2n1` [Entospletinib]: 100%.
`Cc1ccc(-n2[nH]c(C)c(N=Nc3cccc(-c4cccc(C(=O)O)c4)c3O)c2=O)cc1C` [Eltrombopag (Olamine)] had a growth reduction of 95.9%.
The compound `OC1(c2ccc(Cl)c(C(F)(F)F)c2)CCN(CCCC(c2ccc(F)cc2)c2ccc(F)cc2)CC1` [Penfluridol] yielded a growth reduction of 100%.
In the case of `CCOC(=O)N1CCC(=C2c3ccc(Cl)cc3CCc3cccnc32)CC1` [Loratadine], the growth reduction was 100%.
For `CC(=O)OCC(=O)[C@@]1(O)CC[C@H]2[C@@H]3CCC4=CC(=O)C=C[C@]4(C)[C@H]3C(=O)C[C@@]21C` [Prednisone acetate], the growth reduction came to 97.7%.
The value for `CC(=O)O[C@]1(C(C)=O)CC[C@H]2[C@@H]3C=C(C)C4=CC(=O)CC[C@]4(C)[C@H]3CC[C@@]21C` [Megestrol acetate] was 100%; that for `CC(C)(C)c1cc(C(C)(C)C)c(NC(=O)c2c[nH]c3ccccc3c2=O)cc1O` [Ivacaftor] was 95.3%.
Compound `COc1ccc(Cl)c(Nc2nc3ccccc3nc2NS(=O)(=O)c2cccc(NC(=O)C(C)(C)N)c2)c1` [Pilaralisib] returned a growth reduction of 100%.
Compound `CCN(CC)CC#CCOC(=O)C(O)(c1ccccc1)C1CCCCC1` (configuration not stated) [Oxybutynin (chloride)] yielded a growth reduction of 94.3%.
As to `O=c1ccc2ccc(O)c(O)c2o1` [Daphnetin], the growth reduction amounted to 94.5%.
As for `Cc1cccc(/C=N/Nc2cc(N3CCOCC3)nc(OCCc3ccccn3)n2)c1` [Apilimod (mesylate)], the growth reduction was determined as 97.4%.
For `Cc1nc(C(=O)NCC(=O)O)c(O)c2ccc(Oc3ccccc3)cc12` [Roxadustat], the growth reduction stood at 99.9%.
Compound `O=c1nc(OC[C@@H]2COCCO2)cc2n1CCc1cc(C#CC3CC3)ccc1-2` showed a growth reduction of 96.2%.
The compound `CCCCCCCCOc1ccccc1C(=O)Nc1ccc(C(=O)OCC[N+](C)(CC)CC)cc1` [Otilonium (bromide)] yielded a growth reduction of 100%.
`C[C@H]1Cc2c([nH]c3cc(Cl)c(F)cc23)[C@@]2(N1)C(=O)Nc1ccc(Cl)cc12` [Cipargamin] gave a growth reduction of 100%.
`Oc1c(Br)cc(Br)c2cccnc12` [Broxyquinoline] had a growth reduction of 100%.
`CO[C@@H](Cc1ccc(OCCc2nc(-c3ccccc3)oc2C)c2ccsc12)C(=O)O` [Aleglitazar]: the growth reduction is 92.2%.
Next, `CS(=O)(=O)c1cc(F)cc2c3c(n(Cc4ccc(Cl)cc4)c12)[C@@H](CC(=O)O)CC3` [Laropiprant]: 96.1%.
For the compound `COc1cc(F)c(F)c(Nc2ccc(I)cc2F)c1NS(=O)(=O)C1(C[C@H](O)CO)CC1` [Refametinib], the growth reduction amounted to 100%.
`CCCCc1nc(-c2ccc(OCCCN(CC)CC)cc2)cn1-c1ccc(Oc2ccc(Cl)cc2)cc1` [Azeliragon]: the growth reduction was determined as 100%.

The values above are taken from the supplement of paper PMC12024424.
